# Laboratory results from PubChem BioAssay (NCI).
# Compounds without any hit were thinned out: in the full panel of roughly 79,000, 15% have a hit. Values without a mark were called inactive. Active and inactive are the calls of the source. No stated cut-off is given here; in the data, active means growth inhibition above about 70%; inactive means the rest.
# Experiment: NCI Yeast Anticancer Drug Screen. Data for the cln2 rad14 strain (AID 165);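 further: 0% = growth equal to vehicle treated cultures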
# Conditions: S. cerevisiae cln2 rad14 strain, at 50.0 µM (retest, dose inferred, filed as 5.0), hits give high values
# In short: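 Each compound was tested on cln2 rad14 yeast. Inhibition of growth was calculated against vehicle-exposed controls.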
row,Structure (SMILES),growth inhibition
1,Oc1ccc2oc3ccccc3c2c1,46%
2,O=C(O)Cc1cc(I)c(Oc2ccc(O)c(I)c2)c(I)c1,97% (active)
3,O=C(O)/C(=C\c1ccc(Cl)cc1)c1ccc(C(F)(F)F)cc1[N+](=O)[O-],84% (active)
4,Fc1ccc(NC(=S)SCc2ccccc2)cc1,1%
5,CN(C)c1ccccc1CC(c1c[nH]c2ccccc12)c1c[nH]c2ccccc12,94% (active)
6,O=C(c1ccccc1)N1CCN(c2cccc(Cl)c2)CC1,10%
7,[C-]#[N+]C(C)(c1ccccc1)c1ccccc1,47%
8,Nc1ccccc1[S][Sn]([c]1ccccc1)([c]1ccccc1)[c]1ccccc1,98% (active)
9,O=C1C(Cl)=C(Cl)C(=O)c2cc(Cl)c(Cl)cc21,97% (active)
10,CCCCCCCNC1CCCc2cc(OC)ccc21 (stereo unspecified),54%
11,NCCc1ccc2oc3cc(=O)c4ccccc4c-3nc2c1,8%
12,C/C=C/c1cc2c(cc1O)CC[C@@H]1[C@@H]2CC[C@]2(C)[C@@H](O)CC[C@@H]12,97% (active)
13,c1ccc(SSc2ccccn2)nc1,99% (active)
14,COC1=C2C[C@@H](C)C[C@@H](OC)[C@@H](O)[C@H](C)/C=C(\C)[C@@H](OC(N)=O)[C@H](OC)/C=C\C=C(/C)C(=O)NC(=CC1=O)C2=O,85% (active)
15,NCc1ccccc1-c1c2nc(c(-c3ccccc3CN)c3ccc([nH]3)c(-c3ccccc3CN)c3nc(c(-c4ccccc4CN)c4ccc1[nH]4)C=C3)C=C2,66%
16,Cc1cc(C)n2nc(N)c(C#N)c2c1C#N,2%
